In PubChem BioAssay:
“And” between values parts separate entries of the source, which are not always exact repeats. Identical values can stand only once. Results filed as inconclusive are left out. The source made the active and inactive calls. Unless noted, no rule for the calls is given here.

Experiments:
[1] = circadian clock period modulators, cell-based, LOPAC library, luminescence reporter (AID 2774); conditions: circadian reporter cells, at 7 µM, actives lie on both sides;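 also: values are relative to mean of DMSO wells on each plate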
[2] = tested on: Aerobactin synthetase IucA (Klebsiella pneumoniae, hypervirulent); experiment: IucA enzyme inhibition, biochemical, LOPAC library, absorbance readout (AID 1346212); conditions: IucA enzyme assay, absorbance (OD) readout; stronger effect = lower value;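 tested at 8 µM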;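 also: 100% = no compound wells and 0% = no enzyme wells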
[3] = growth inhibition of DIPG glioma cells, dose response, cell-based, SU-DIPG-XIII, MIPE4.0, CellTiter-Glo, qHTS (AID 1347061; cut-off not given, nearly all actives have AC50 up to about 37 µM;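 also: cells exposed to compound for 48 hours before readout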); conditions: SU-DIPG-XIII viability, CellTiter-Glo ATP luminescence
[4] = growth inhibition of DIPG glioma cells, dose response, cell-based, JHH-DIPG-1, MIPE4.0, CellTiter-Glo, qHTS (AID 1347062; cut-off not given, nearly all actives have AC50 up to about 27 µM); conditions: JHH-DIPG-1 viability, CellTiter-Glo ATP luminescence
[5] = growth inhibition of DIPG glioma cells, dose response, cell-based, SU-DIPG-IV, MIPE4.0, CellTiter-Glo, qHTS (AID 1347063; cut-off not given, nearly all actives have AC50 up to about 30 µM;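 also: compound exposure lasted 48 hours before the viability readout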); conditions: SU-DIPG-IV viability, CellTiter-Glo ATP luminescence
[6] = SU-DIPG-VI glioma cell viability, MIPE4.0 library, CellTiter-Glo luminescence, qHTS (AID 1347066; cut-off not given, nearly all actives have AC50 up to about 30 µM;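 also: cells exposed to compound for 48 hours before readout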); conditions: CellTiter-Glo ATP luminescence
[7] = tested on: Hepatitis C virus NS3 helicase; experiment: HCV NS3 helicase inhibitors, primary screen, biochemical, fluorescence polarization, LOPAC1280 library (AID 687035; in the data active = inhibition above about 37%); conditions: Purified HCV NS3 helicase, Cy5-dT15 ssDNA binding fluorescence polarization; stronger effect = higher value; concentration not given here
[8] = Cy5 fluorescence quenching or enhancement artefacts, artefact control for HCV NS3 helicase inhibitor project, biochemical, LOPAC1280 (AID 687037); conditions: Cy5-DNA-NS3h complex fluorescence interference counterscreen
[9] = sensitizers of A549 cells to miR-34 induction, primary screen, imaging, A549 dox-inducible miR-34, nuclei and caspase counts (AID 1347080;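 active = compounds whose cell count with miR-34 switched on is under 0.7 times the count with it off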); conditions: A549 miR-34 inducible, Hoechst nuclei count, 48 h
[10] = phospholipid biosynthesis inhibitors in animal cells, primary screen, cell-based, LOPAC library, screen 4 (AID 1347384); conditions: phospholipid biosynthesis inhibition screen, at 10 µM
[11] = viability rescue of complex I mutant cybrids, primary screen, cell-based, galactose medium, ATP luminescence (AID 1645843;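 active = z-score of at least 1.8 in each of two replicates, scored against plate mean and spread of sample wells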;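 also: positive z means more ATP and so rescue of galactose-driven cybrid death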); conditions: complex I mutant cybrid cells, 72 h, stronger effect = higher value
[12] = survival rescue of mitochondrial mutant cells in low glucose, primary screen, MELAS cybrids, Rieske KO mouse fibroblasts, CellTiter-Glo (AID 1508586;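 active = mean z-score across replicates of 1.96 or higher in either the MELAS or the Rieske mutant cell line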;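 also: z relative to plate mean and SD of compound and empty wells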)
[13] = hESC survival regulators, cell-based (AID 493140); conditions: human embryonic stem cell survival screen; stronger effect = higher value;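 also: cells exposed to compounds for four days before counting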
[14] = viability loss in pontine glioma line – cell-based, SU-DIPG-XXV, MIPE5.0, CellTiter-Glo, qHTS, dose response (AID 1347065; cut-off not given, nearly all actives have AC50 up to about 26 µM;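 also: cells exposed to compound for 48 hours before ATP readout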); conditions: CellTiter-Glo ATP luminescence
[15] = JHH-DIPG-1 glioma cell viability, MIPE5.0 library, CellTiter-Glo luminescence, qHTS (AID 1347067; cut-off not given, nearly all actives have AC50 up to about 26 µM;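 also: cells exposed to compound for 48 hours before readout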); conditions: JHH-DIPG-1 glioma viability, CellTiter-Glo ATP luminescence
[16] = SU-DIPG-XXV glioma cell viability, MIPE5.0 library, qHTS (AID 1347068; cut-off not given, nearly all actives have IC50 up to about 30 µM)
[17] = inhibitors of Cryptococcus chitosan production, flow cytometry, Cibacron Brilliant Red staining (AID 1347148); conditions: Cryptococcus neoformans chitosan, stronger effect = lower value; at 10 µM unless noted;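 also: compound exposure lasted three days at 37 degrees C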
[18] = liver-stage malaria parasite growth inhibition, primary screen, cell-based, HepG2, luciferase luminescence, HepG2 viability (AID 624349; in the data active = parasite load remaining mostly below about 12%, no sharp cut-off; inactive = mostly above about 10%;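 also: 100% = mean of DMSO negative control wells on the same plate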); conditions: P. berghei liver stage in HepG2, luciferase luminescence, concentration not given here; parasite load remaining: stronger effect = lower value; viability: measured here: HepG2 viability without parasites
[19] = measured here: relative caspase fold change +Dox/-Dox
[20] = measured here: total cells with miR-34 induction, stronger effect = lower value
[21] = measured here: total cells without miR-34 induction
[22] = MELAS cybrid survival, CellTiter-Glo 48 h, stronger effect = higher value
[23] = Rieske KO mouse fibroblast survival, CellTiter-Glo 72 h

Cc1nc(-c2ccc(-c3ccc(C(=O)N4CCc5cc6c(cc54)C4(CCN(C)CC4)CO6)cc3)c(C)c2)no1
period change [1]: 0.165 h (inactive)
remaining activity [2]: 96.4% (inactive)
outcome [3]: inactive
outcome [4]: inactive
outcome [5]: inactive
outcome [6]: inactive

CCCN(CCC)[C@H]1CCc2c(F)ccc(O)c2C1
period change [1]: -0.075 h (inactive)
inhibition [7]: -4% (inactive)
fluorescence ratio (interference) [8]: 1 (inactive)
remaining activity [2]: 115% (inactive)
fold change ([9]; stronger effect = lower value): 1.05 (inactive)
fold change [9, 19]: 1.11
cell count [9, 20]: 10100
cell count [9, 21]: 9610
outcome [10]: inactive
z-score [11]: -0.33 (inactive)

NC(=O)CN1CC(O)CC1=O (configuration not stated)
period change [1]: 0.03 h (inactive)
inhibition [7]: -2% (inactive)
fluorescence ratio (interference) [8]: 1 (inactive)
remaining activity [2]: 115% (inactive)
fold change ([9]; stronger effect = lower value): 1.04 (inactive) and 0.877 (inactive)
fold change [9, 19]: 1.56 and 1.01
cell count [9, 20]: 10800 and 8840
cell count [9, 21]: 10500 and 10100
outcome [10]: inactive
z-score [12, 22]: -0.221 (inactive)
z-score [12, 23]: -0.154
z-score [11]: 0.605 (inactive)

CC(=O)c1c(O)c(C)c(O)c(Cc2c(O)c3c(c(C(=O)/C=C/c4ccccc4)c2O)OC(C)(C)C=C3)c1O
period change [1]: 0.065 h (inactive)
survival [13]: 142 (inactive)
inhibition [7]: -3% (inactive)
fluorescence ratio (interference) [8]: 0.9 (inactive)
remaining activity [2]: 100% (inactive)
AC50 [14]: 20.9 µM (active)
AC50 [15]: 23.5 µM (active)
outcome [16]: inactive
fold change ([9]; stronger effect = lower value): 0.991 (inactive) and 1.02 (inactive)
fold change [9, 19]: 1.01 and 0.826
cell count [9, 20]: 1480 and 1570
cell count [9, 21]: 1490 and 1540
fold fluorescence [17]: 4.65 [at 96.8 µM] (inactive)
outcome [10]: active
z-score [11]: -1.27 (inactive)

CCCN(CCC)[C@@H]1CCc2ccc(O)cc2C1
period change [1]: 0.12 h (inactive)
inhibition [7]: 0% (inactive)
fluorescence ratio (interference) [8]: 1.1 (inactive)
remaining activity [2]: 125% (inactive)
fold change ([9]; stronger effect = lower value): 0.992 (inactive)
fold change [9, 19]: 1.38
cell count [9, 20]: 9820
cell count [9, 21]: 9900
outcome [10]: inactive
z-score [11]: -0.195 (inactive)

NCC(O)c1cc(O)c(O)cc1F (configuration not stated)
period change [1]: -0.105 h (inactive)
inhibition [7]: 1% (inactive)
fluorescence ratio (interference) [8]: 0.9 (inactive)
remaining activity [2]: 110% (inactive)
fold change ([9]; stronger effect = lower value): 1.02 (inactive)
fold change [9, 19]: 1.46
cell count [9, 20]: 10300
cell count [9, 21]: 10200
outcome [10]: inactive
z-score [11]: -1.47 (inactive)

CCn1cnc2c(Nc3cccc(Cl)c3)nc(N[C@@H]3CCCC[C@@H]3N)nc21
period change [1]: 0.275 h (inactive)
parasite load remaining [18]: 33.4% (inactive)
viability [18]: 108%
inhibition [7]: -2% (inactive)
fluorescence ratio (interference) [8]: 0.9 (inactive)
remaining activity [2]: 98.9% (inactive)
fold change ([9]; stronger effect = lower value): 0.982 (inactive)
fold change [9, 19]: 0.968
cell count [9, 20]: 797
cell count [9, 21]: 812
outcome [10]: inactive
z-score [11]: -1.48 (inactive)

NCCc1ccc(S(=O)(=O)F)cc1
period change [1]: -0.1 h (inactive)
inhibition [7]: -2% (inactive)
fluorescence ratio (interference) [8]: 0.9 (inactive)
remaining activity [2]: 99.4% (inactive)
fold change ([9]; stronger effect = lower value): 1.01 (inactive) and 0.94 (inactive)
fold change [9, 19]: 0.956 and 0.406
cell count [9, 20]: 10400 and 7770
cell count [9, 21]: 10400 and 8270
outcome [10]: inactive
z-score [12, 22]: -0.305 (inactive)
z-score [12, 23]: -1.62
z-score [11]: 0.125 (inactive)
